# Assay results published in the supplement of paper PMC10849652.
# About 8,800 targets were measured; listed, in parts, are those with a hit and a random draw of the rest. About 0.5% of all pairs of compound and target were hits. A number with no mark means an inactive call.
# Assays:
# Assay in all cases: log2 fold change, soluble protein after heating vs DMSO (PISA); higher = thermal stabilisation; K562 lysate, 10 uM; active = over 0.2 and 3.5 SD of the protein, either way, in both replicates (recomputed)
# [1] = compound: C#Cc1cccc(Nc2ncnc3cc(OCCOC)c(OCCOC)cc23)c1 [erlotinib]
# Summary of the method: (§1)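 Values give the log-two fold change in thermal stability against solvent controls, from duplicates. Crude K562 extract at 1 mg/mL protein, made by dounce homogenisation in PBS pH 7.4 with 1 mM MgCl2, was treated with 10 μM compound for 30 min. After 3 min heating across 48°C-58°C, aliquots were pooled, adjusted to 0.5% NP-40 at 4°C and centrifuged at 21,000xg for 90 min. The supernatant was measured by TMTpro 16plex LC-MS/MS with channel sums equalised.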
# [2] = compound: C1=CC(=CC=C1C2=NC3=C(N2)C=C(C=C3)C(=O)N)OC4=CC=C(C=C4)Cl
# Summary of the method: as §1
# [3] = compound: C1=CC2=NC=CN=C2C=C1/C=C/3\C(=O)NC(=O)S3
# Summary of the method: as §1
# [4] = compound: C1=CC=C(C=C1)C2=NC(=C(N2)C3=CC=NC=C3)C4=CC(=C(C=C4)Cl)O
# Summary of the method: as §1
# [5] = compound: C1CCN(C1)C(=O)NC2=CC=CC(=C2)NC3=NC=C(C(=N3)NCCC4=CN=CN4)Br
# Summary of the method: as §1
# [6] = compound: C1CN(CCC1(CC2=CC=C(C=C2)Cl)N)C3=NC=NC4=C3C=CN4
# Summary of the method: as §1
# [7] = compound: C1COCCN1CCN2C3=CC=CC=C3N=C2NC(=O)C4=CC(=CC=C4)[N+](=O)[O-] [IRAK-1-4 Inhibitor I]
# Summary of the method: as §1
# [8] = compound: C=CC(=O)N1CCC[C@@H](n2nc(-c3ccc(Oc4ccccc4)cc3)c3c(N)ncnc32)C1 [ibrutinib]
# Summary of the method: as §1
# [9] = compound: CC(=O)c1cnc2ccc(-c3cc(Cl)c(O)c(Cl)c3)nc2c1N[C@H]1CC[C@H](CN(C)C)CC1
# Summary of the method: as §1
# [10] = compound: CC(C)(C)Cn1c(N)nc2ccc(-c3[nH]c(C(C)(C)C)nc3-c3ccc(F)cc3)nc21 [ralimetinib]
# Summary of the method: as §1
# [11] = compound: CC(C)(O)CC(=O)NCCn1ccc2ncnc(Nc3ccc(Oc4cccc(C(F)(F)F)c4)c(Cl)c3)c21
# Summary of the method: as §1
# [12] = compound: CC(C)C1=C2N=C(C=C(N2N=C1)NCC3=CC=CC=C3)NCCCCCCN
# Summary of the method: as §1
# [13] = compound: CC1=C(C(CC(=O)N1)C2=CC=C(C=C2)C(F)(F)F)C(=O)NC3=C(C=C4C(=C3)C=NN4)F
# Summary of the method: as §1
# [14] = compound: CC1=C(C2=C(C=C1)C(=O)C3=CC=CC=C3N2CCCN)C
# Summary of the method: as §1
# [15] = compound: CC1=C(C=C(C=C1)NC(=O)C2=CC(=CC=C2)C(C)(C)C#N)NC3=CC4=C(C=C3)N=CN(C4=O)C
# Summary of the method: as §1
# [16] = compound: CC1=C(C=C(C=C1)NC(=O)C2=CC(=CC=C2)N(C)C)NC(=O)C3=CC=C(C=C3)O
# Summary of the method: as §1
# [17] = compound: CC1=CC=C(C=C1)SC2=C3C=C(SC3=CN=C2)C(=O)N
# Summary of the method: as §1
# [18] = compound: C/C(=N\NC(=O)C1=CC(=CC=C1)S(=O)(=O)N2CCOCC2)/C3=C(C=CC(=C3)Cl)O
# Summary of the method: as §1
# [19] = compound: C1=CC2=C(C=CC(=C2)/C=C\3/C(=O)NC(=NCC4=CC=CS4)S3)N=C1
# Summary of the method: as §1
# [20] = compound: C1=CC=C2C(=C1)C3=NNC4=CC=CC(=C43)C2=O
# Summary of the method: as §1
# Sequence of UniProt P52333 (P52333 whole entry, looked up): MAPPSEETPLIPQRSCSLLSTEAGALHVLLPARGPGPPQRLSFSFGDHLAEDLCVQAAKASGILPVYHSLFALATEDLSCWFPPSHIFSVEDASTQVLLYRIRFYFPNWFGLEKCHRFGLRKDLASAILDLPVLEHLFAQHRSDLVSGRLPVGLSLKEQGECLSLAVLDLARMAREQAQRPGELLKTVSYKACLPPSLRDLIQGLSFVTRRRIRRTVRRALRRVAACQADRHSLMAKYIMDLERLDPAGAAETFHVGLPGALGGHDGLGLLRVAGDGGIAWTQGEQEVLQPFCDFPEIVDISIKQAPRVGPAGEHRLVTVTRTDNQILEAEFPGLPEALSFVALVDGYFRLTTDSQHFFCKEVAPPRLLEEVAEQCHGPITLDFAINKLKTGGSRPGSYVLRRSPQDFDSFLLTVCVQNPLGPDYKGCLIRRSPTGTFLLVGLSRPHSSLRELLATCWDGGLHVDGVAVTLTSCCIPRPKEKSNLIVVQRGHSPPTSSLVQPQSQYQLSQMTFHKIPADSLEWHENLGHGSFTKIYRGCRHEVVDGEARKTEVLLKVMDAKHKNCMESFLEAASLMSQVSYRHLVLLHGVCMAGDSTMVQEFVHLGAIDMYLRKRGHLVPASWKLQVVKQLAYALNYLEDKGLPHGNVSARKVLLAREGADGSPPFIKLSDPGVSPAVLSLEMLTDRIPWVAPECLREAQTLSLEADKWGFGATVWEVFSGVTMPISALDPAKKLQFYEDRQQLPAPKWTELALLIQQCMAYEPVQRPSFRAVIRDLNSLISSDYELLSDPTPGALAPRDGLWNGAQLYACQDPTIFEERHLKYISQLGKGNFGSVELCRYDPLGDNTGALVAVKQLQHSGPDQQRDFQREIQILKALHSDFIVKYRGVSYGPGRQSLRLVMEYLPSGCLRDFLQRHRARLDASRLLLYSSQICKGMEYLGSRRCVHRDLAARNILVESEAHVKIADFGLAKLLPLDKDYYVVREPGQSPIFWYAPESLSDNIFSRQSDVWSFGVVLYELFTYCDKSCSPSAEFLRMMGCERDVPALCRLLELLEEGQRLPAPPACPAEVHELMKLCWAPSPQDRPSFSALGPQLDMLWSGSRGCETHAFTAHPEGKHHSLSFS
# Sequence of UniProt Q8IWB1 (Q8IWB1 whole entry, looked up): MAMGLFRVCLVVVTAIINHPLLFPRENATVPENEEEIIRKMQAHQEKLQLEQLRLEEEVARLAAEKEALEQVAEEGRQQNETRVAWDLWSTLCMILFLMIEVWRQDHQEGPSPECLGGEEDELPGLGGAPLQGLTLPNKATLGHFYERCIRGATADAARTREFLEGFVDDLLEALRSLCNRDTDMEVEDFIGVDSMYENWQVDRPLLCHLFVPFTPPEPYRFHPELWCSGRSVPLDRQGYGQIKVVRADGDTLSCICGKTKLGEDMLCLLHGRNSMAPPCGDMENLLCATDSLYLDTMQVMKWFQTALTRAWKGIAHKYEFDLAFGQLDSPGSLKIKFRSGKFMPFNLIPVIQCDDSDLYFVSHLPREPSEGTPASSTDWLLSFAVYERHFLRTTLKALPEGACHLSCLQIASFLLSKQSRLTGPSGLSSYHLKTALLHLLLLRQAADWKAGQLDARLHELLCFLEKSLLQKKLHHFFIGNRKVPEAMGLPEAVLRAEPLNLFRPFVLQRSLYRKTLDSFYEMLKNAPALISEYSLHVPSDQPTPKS
# Sequence of UniProt P22692 (P22692 whole entry, looked up): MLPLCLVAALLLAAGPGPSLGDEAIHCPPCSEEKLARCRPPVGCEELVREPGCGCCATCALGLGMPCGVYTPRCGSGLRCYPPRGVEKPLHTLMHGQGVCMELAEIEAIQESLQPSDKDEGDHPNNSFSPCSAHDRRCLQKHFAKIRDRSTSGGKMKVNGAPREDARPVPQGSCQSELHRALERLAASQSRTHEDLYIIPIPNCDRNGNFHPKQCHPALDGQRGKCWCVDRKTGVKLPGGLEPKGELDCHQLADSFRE
# Sequence of UniProt Q9HAV0 (Q9HAV0 whole entry, looked up): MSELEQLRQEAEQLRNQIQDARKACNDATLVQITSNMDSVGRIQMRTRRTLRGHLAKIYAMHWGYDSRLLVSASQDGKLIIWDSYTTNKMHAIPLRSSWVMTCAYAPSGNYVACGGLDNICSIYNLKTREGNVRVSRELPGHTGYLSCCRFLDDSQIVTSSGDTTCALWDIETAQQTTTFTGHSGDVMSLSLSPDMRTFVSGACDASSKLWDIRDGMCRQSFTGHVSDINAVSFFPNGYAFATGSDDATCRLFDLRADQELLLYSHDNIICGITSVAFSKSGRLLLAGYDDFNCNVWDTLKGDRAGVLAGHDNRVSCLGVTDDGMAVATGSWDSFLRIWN
# Sequence of UniProt Q6ICG6 (Q6ICG6 whole entry, looked up): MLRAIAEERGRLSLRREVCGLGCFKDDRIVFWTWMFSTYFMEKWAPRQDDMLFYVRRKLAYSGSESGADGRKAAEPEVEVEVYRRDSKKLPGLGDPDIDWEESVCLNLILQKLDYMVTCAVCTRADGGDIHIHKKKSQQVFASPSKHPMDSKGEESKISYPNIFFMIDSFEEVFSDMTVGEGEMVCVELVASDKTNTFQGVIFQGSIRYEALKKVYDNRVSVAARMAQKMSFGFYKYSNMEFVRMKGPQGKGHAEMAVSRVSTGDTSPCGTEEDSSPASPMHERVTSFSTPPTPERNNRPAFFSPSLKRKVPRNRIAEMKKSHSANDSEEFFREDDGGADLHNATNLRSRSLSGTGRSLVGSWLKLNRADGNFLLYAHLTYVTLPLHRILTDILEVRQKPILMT
# Sequence of UniProt O43824 (O43824 whole entry, looked up): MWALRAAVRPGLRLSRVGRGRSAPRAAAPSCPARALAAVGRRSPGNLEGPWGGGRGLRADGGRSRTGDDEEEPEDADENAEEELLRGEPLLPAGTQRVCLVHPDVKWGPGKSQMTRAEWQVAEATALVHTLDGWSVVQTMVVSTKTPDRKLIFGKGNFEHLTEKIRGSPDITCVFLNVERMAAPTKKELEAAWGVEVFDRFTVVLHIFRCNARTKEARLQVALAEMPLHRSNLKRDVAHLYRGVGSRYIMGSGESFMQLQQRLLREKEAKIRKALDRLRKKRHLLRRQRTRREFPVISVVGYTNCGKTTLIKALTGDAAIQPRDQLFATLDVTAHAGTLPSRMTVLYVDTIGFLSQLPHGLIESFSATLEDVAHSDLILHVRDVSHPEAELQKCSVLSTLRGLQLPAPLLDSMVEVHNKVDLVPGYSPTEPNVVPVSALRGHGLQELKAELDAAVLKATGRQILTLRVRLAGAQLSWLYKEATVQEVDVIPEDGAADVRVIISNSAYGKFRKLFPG
# Sequence of UniProt Q96EW2 (Q96EW2 whole entry, looked up): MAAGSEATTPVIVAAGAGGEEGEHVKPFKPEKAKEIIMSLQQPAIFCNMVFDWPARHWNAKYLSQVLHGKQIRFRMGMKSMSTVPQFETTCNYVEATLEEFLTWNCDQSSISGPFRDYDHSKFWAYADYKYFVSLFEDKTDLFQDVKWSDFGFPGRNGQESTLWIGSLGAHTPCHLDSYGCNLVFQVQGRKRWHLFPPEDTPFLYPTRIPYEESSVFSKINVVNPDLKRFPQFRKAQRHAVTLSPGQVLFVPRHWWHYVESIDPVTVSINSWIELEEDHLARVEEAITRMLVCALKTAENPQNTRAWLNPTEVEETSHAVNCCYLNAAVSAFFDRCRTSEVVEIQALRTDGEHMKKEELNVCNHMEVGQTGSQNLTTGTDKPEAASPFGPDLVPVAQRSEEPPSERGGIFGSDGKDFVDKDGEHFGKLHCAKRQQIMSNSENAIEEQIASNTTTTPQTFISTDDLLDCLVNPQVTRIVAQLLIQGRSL
# Sequence of UniProt Q96A47 (Q96A47 whole entry, looked up): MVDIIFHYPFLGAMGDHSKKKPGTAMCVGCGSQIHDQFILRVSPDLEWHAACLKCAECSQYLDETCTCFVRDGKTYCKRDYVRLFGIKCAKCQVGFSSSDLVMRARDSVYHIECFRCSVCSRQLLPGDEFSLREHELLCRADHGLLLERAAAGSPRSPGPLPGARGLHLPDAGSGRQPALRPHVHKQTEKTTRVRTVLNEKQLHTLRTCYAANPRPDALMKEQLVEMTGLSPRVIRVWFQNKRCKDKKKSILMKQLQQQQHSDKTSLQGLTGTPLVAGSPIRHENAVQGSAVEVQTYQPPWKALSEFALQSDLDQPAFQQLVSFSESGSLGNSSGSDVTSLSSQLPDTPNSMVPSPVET
# Sequence of UniProt P02724 (P02724 whole entry, looked up): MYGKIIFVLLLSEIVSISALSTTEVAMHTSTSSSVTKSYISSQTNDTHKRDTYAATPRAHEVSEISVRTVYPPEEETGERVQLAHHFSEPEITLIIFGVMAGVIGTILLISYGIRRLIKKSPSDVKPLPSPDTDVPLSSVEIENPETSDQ
# Sequence of UniProt Q9Y287 (Q9Y287 whole entry, looked up): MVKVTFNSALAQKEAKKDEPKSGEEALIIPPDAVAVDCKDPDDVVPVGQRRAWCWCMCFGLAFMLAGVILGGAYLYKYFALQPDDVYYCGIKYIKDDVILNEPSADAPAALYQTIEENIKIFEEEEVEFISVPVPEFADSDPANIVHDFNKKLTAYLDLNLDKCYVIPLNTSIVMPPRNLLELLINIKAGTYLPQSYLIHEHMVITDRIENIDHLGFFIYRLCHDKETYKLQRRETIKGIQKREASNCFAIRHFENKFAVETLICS
# Sequence of UniProt Q9BQQ3 (Q9BQQ3 whole entry, looked up): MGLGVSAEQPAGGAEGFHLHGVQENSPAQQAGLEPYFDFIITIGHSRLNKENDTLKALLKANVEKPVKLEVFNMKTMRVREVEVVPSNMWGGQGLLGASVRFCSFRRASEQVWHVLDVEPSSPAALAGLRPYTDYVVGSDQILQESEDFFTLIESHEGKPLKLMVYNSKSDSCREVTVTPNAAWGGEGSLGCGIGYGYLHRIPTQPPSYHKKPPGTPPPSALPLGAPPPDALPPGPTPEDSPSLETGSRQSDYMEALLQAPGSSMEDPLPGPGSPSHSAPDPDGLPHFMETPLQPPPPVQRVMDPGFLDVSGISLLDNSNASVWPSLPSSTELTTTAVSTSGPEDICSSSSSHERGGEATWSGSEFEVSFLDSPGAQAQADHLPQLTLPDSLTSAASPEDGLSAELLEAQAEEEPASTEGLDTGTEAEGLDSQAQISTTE
target,measurement,setting,value
GNB4 (UniProt Q9HAV0),log2 fold change,[1],-0.017
same,log2 fold change,[2],0.067
same,log2 fold change,[3],-0.049
same,log2 fold change,[4],-0.057
same,log2 fold change,[5],-0.035
same,log2 fold change,[6],-0.005
same,log2 fold change,[7],-0.024
same,log2 fold change,[8],-0.104
same,log2 fold change,[9],-0.071
same,log2 fold change,[10],0.009
same,log2 fold change,[11],-0.026
same,log2 fold change,[12],0
same,log2 fold change,[13],-0.05
same,log2 fold change,[14],-0.036
same,log2 fold change,[15],0.073
same,log2 fold change,[16],0.084
same,log2 fold change,[17],0.202
HNRNPD (UniProt D6RF44),log2 fold change,[13],0.111
same,log2 fold change,[15],-0.334
GYPA (UniProt P02724),log2 fold change,[1],-0.109
same,log2 fold change,[18],-0.107
same,log2 fold change,[2],0.13
same,log2 fold change,[19],0.061
same,log2 fold change,[3],0.059
same,log2 fold change,[4],0.023
same,log2 fold change,[20],0.048
same,log2 fold change,[5],-0.004
same,log2 fold change,[6],0.043
same,log2 fold change,[7],0.017
same,log2 fold change,[8],0.318
same,log2 fold change,[9],0.102
same,log2 fold change,[10],-0.052
same,log2 fold change,[11],0.054
same,log2 fold change,[12],-0.095
same,log2 fold change,[14],-0.085
same,log2 fold change,[15],0.018
same,log2 fold change,[16],-0.037
same,log2 fold change,[17],-0.034
HNRNPUL1 (UniProt M0R247),log2 fold change,[1],-0.046
same,log2 fold change,[2],0.079
same,log2 fold change,[3],-0.049
same,log2 fold change,[8],-0.045
same,log2 fold change,[12],0.016
HSPA8 (UniProt E9PN89),log2 fold change,[1],0.02
same,log2 fold change,[2],-0.004
same,log2 fold change,[3],-0.095
same,log2 fold change,[4],0.082
same,log2 fold change,[5],-0.045
same,log2 fold change,[6],-0.043
same,log2 fold change,[7],-0.055
same,log2 fold change,[8],0.081
same,log2 fold change,[9],-0.051
same,log2 fold change,[10],0.034
same,log2 fold change,[11],-0.215
same,log2 fold change,[12],0.007
same,log2 fold change,[13],-0.036
same,log2 fold change,[14],0.017
same,log2 fold change,[15],0.093
same,log2 fold change,[16],0.231
same,log2 fold change,[17],-0.083
HSPBAP1 (UniProt Q96EW2),log2 fold change,[1],0.064
same,log2 fold change,[2],-0.098
same,log2 fold change,[3],-0.079
same,log2 fold change,[4],-0.072
same,log2 fold change,[5],0.002
same,log2 fold change,[6],0.031
same,log2 fold change,[7],-0.002
same,log2 fold change,[8],-0.008
same,log2 fold change,[9],0.039
same,log2 fold change,[10],-0.056
same,log2 fold change,[11],-0.095
same,log2 fold change,[12],0.038
same,log2 fold change,[13],-0.214
same,log2 fold change,[14],-0.324
same,log2 fold change,[15],0.002
same,log2 fold change,[16],0.084
same,log2 fold change,[17],0.084
HMGN5 (UniProt Q5JSK9),log2 fold change,[3],-0.128
same,log2 fold change,[5],0.008
same,log2 fold change,[6],-0.076
same,log2 fold change,[8],0.051
same,log2 fold change,[9],-0.007
same,log2 fold change,[13],-0.094
same,log2 fold change,[17],-0.005
GTPBP6 (UniProt O43824),log2 fold change,[18],0.187
same,log2 fold change,[19],0.11
same,log2 fold change,[20],-0.048
same,log2 fold change,[5],-0.082
same,log2 fold change,[6],0.037
same,log2 fold change,[14],-0.617
ITPRIP (UniProt Q8IWB1),log2 fold change,[1],0.218
same,log2 fold change,[2],-0.16
same,log2 fold change,[12],0.023
same,log2 fold change,[14],0.041
IGF2BP2 isoform 6 (UniProt Q9Y6M1),log2 fold change,[9],-0.031
same,log2 fold change,[17],-0.016
JAK3 (UniProt P52333),log2 fold change,[18],0.037
same,log2 fold change,[19],-0.075
same,log2 fold change,[3],-0.041
same,log2 fold change,[20],0.23
same,log2 fold change,[8],0.076
same,log2 fold change,[9],0.056
same,log2 fold change,[15],-0.016
same,log2 fold change,[17],0.078
KIAA0930 isoform 2 (UniProt Q6ICG6),log2 fold change,[18],-0.004
same,log2 fold change,[19],-0.067
same,log2 fold change,[3],-0.229
same,log2 fold change,[4],-0.258
same,log2 fold change,[20],0.203
same,log2 fold change,[5],0.099
same,log2 fold change,[6],-0.01
same,log2 fold change,[7],-0.063
same,log2 fold change,[8],-0.16
same,log2 fold change,[9],-0.032
same,log2 fold change,[10],0.091
same,log2 fold change,[11],-0.085
same,log2 fold change,[13],-0.014
same,log2 fold change,[14],-0.119
same,log2 fold change,[15],0.042
same,log2 fold change,[16],-0.289
same,log2 fold change,[17],-0.017
GPLD1 (UniProt P80108),log2 fold change,[14],-0.058
same,log2 fold change,[15],-0.187
HDAC3 (UniProt E7ESJ6),log2 fold change,[9],-0.107
same,log2 fold change,[17],-0.004
"HNRNPL, A0A3B3ITJ4",log2 fold change,[3],-0.086
same,log2 fold change,[8],0.033
same,log2 fold change,[9],0.033
same,log2 fold change,[17],-0.104
ISL2 (UniProt Q96A47),log2 fold change,[1],-0.149
same,log2 fold change,[2],0.003
same,log2 fold change,[3],0.032
same,log2 fold change,[4],-0.014
same,log2 fold change,[7],0.016
same,log2 fold change,[8],0.05
same,log2 fold change,[10],0.056
same,log2 fold change,[11],-0.089
same,log2 fold change,[12],0.019
same,log2 fold change,[14],-0.003
same,log2 fold change,[15],-0.075
same,log2 fold change,[16],0.01
"GYPA, A0A2R8Y7F9",log2 fold change,[3],0.066
same,log2 fold change,[8],-0.019
IGFBP4 (UniProt P22692),log2 fold change,[1],0.06
same,log2 fold change,[2],0.025
same,log2 fold change,[3],0.218
same,log2 fold change,[4],-0.033
same,log2 fold change,[7],0.016
same,log2 fold change,[8],0.035
same,log2 fold change,[9],0.169
same,log2 fold change,[10],0.012
same,log2 fold change,[11],-0.087
same,log2 fold change,[12],-0.029
same,log2 fold change,[13],-0.021
same,log2 fold change,[14],0.236
same,log2 fold change,[15],0.123
same,log2 fold change,[16],0.037
same,log2 fold change,[17],-0.139
HNRNPM (UniProt M0R019),log2 fold change,[18],0.224
same,log2 fold change,[19],0.178
same,log2 fold change,[20],-0.128
HTT (UniProt P42858),log2 fold change,[1],0.018
same,log2 fold change,[18],-0.051
same,log2 fold change,[2],-0.067
same,log2 fold change,[19],0.037
same,log2 fold change,[3],0.032
same,log2 fold change,[4],-0.041
same,log2 fold change,[20],-0.138
same,log2 fold change,[5],-0.04
same,log2 fold change,[6],-0.05
same,log2 fold change,[7],-0.027
same,log2 fold change,[8],0.11
same,log2 fold change,[10],0.065
same,log2 fold change,[11],0.008
same,log2 fold change,[12],-0.032
same,log2 fold change,[13],0.047
same,log2 fold change,[14],-0.032
same,log2 fold change,[15],0.035
same,log2 fold change,[16],0.04
ITM2B (UniProt Q9Y287),log2 fold change,[1],-0.039
same,log2 fold change,[18],0.225
same,log2 fold change,[2],0.02
same,log2 fold change,[19],-0.202
same,log2 fold change,[3],0.026
same,log2 fold change,[4],0.005
same,log2 fold change,[20],0.052
same,log2 fold change,[7],0.023
same,log2 fold change,[8],-0.04
same,log2 fold change,[10],0.131
same,log2 fold change,[11],-0.106
same,log2 fold change,[12],-0.044
same,log2 fold change,[13],0.051
same,log2 fold change,[14],-0.011
same,log2 fold change,[15],0.019
same,log2 fold change,[16],-0.088
HNRNPM (UniProt M0QZM1),log2 fold change,[18],0.07
same,log2 fold change,[19],0.044
same,log2 fold change,[3],0.246
same,log2 fold change,[20],0.066
same,log2 fold change,[5],0.046
same,log2 fold change,[6],0.086
same,log2 fold change,[8],0.003
same,log2 fold change,[14],0.121
same,log2 fold change,[15],-0.068
H3-3A (UniProt P84243),log2 fold change,[1],0.038
same,log2 fold change,[18],0.001
same,log2 fold change,[2],0.048
same,log2 fold change,[19],-0.033
same,log2 fold change,[3],-0.055
same,log2 fold change,[20],0.056
same,log2 fold change,[5],-0.053
same,log2 fold change,[6],-0.315 (active)
same,log2 fold change,[8],0.042
same,log2 fold change,[9],-0.047
same,log2 fold change,[12],0.013
same,log2 fold change,[15],-0.034
same,log2 fold change,[17],-0.086
GORASP1 (UniProt Q9BQQ3),log2 fold change,[1],-0.081
same,log2 fold change,[18],-0.026
same,log2 fold change,[2],-0.019
same,log2 fold change,[19],0.05
same,log2 fold change,[4],0.01
same,log2 fold change,[20],-0.057
same,log2 fold change,[5],0.049
same,log2 fold change,[6],0.018
same,log2 fold change,[7],-0.023
same,log2 fold change,[9],0.137
same,log2 fold change,[10],-0.01
same,log2 fold change,[11],-0.011
same,log2 fold change,[12],0.019
same,log2 fold change,[13],0.038
same,log2 fold change,[14],0.027
same,log2 fold change,[15],-0.061
same,log2 fold change,[16],-0.034
same,log2 fold change,[17],-0.02
